# Where a name gives a salt, the structure may show the parent alone.
# Tested on: Saccharomyces cerevisiae BY4741 SeMeCo community
# Assay: z-score of subpopulation abundance vs DMSO median, subpopulation auxotrophic for UM; higher = larger share of this subpopulation than in DMSO controls
# Settings: 10 µM; 24 h; SM minimal medium; subpopulation (auxotrophy): UM
# Procedure: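 Fluorescent four-plasmid SeMeCo (self-establishing metabolically cooperating S. cerevisiae BY4741 community; plasmids pH-mRuby2, pL-mWasabi, pU-eCFP, pM-TagRFP657) was grown 24 h in minimal SM medium with each Selleck FDA-approved drug at 10 µM in 384-well plates. Cells were fixed and imaged by high-content confocal microscopy. For each auxotrophic subpopulation (and the prototroph), a z-score gives the deviation from the DMSO vehicle-control population median.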
row,Compound,z-score of subpopulation abundance
1,Oc1cccc2cccnc12 [8-Hydroxyquinoline],-1.16
2,Cc1cc(O)ccc1Cl [Chlorocresol],-0.48
3,CC(NC(C)(C)C)C(=O)c1cccc(Cl)c1 (centres undefined) [Amfebutamone (Bupropion) HCl],-0.25
4,CC(C)=CCOc1c2occc2cc2ccc(=O)oc12 [Imperatorin],0.52
5,CCCN1C[C@H](CSC)C[C@@H]2c3cccc4[nH]cc(c34)C[C@H]21 [Pergolide Mesylate],-0.77
6,C#C[C@]1(O)C=C[C@H]2[C@@H]3CCC4=CC(=O)CC[C@@H]4[C@H]3CC[C@@]21CC [Gestodene],-1.14
7,COc1ccc(C=O)cc1 [p-Anisaldehyde],-0.71
8,O=c1[nH]c2ccccc2n1CCCN1CCC(n2c(=O)[nH]c3cc(Cl)ccc32)CC1 [Domperidone],0.56
9,CC[C@H]1[C@@H]2C[C@H]3[C@@H]4N(C)c5ccccc5[C@]45C[C@@H]([C@@H]2[C@H]5O)N3[C@@H]1O [Ajmaline],-0.04
10,Nc1nc(N)nc(NC2CC2)n1 [Cyromazine],0.57
11,C=CCN1C[C@H](C(=O)N(CCCN(C)C)C(=O)NCC)C[C@@H]2c3cccc4[nH]cc(c34)C[C@H]21 [Cabergoline],-0.17
12,C[C@H]1O[C@H](O[C@H]2[C@H](O)[C@@H](O)[C@@H](O)[C@H](O)[C@@H]2O)[C@@H](N)C[C@@H]1NC(=N)C(=O)O [Kasugamycin hydrochloride],-0.17
13,CCOC(=O)Nc1ccc(NCc2ccc(F)cc2)cc1N [Retigabine],-1.09
14,Cn1cc(C2=C(c3cn(C4CCN(Cc5ccccn5)CC4)c4ccccc34)C(=O)NC2=O)c2ccccc21,0.73
15,O=[N+]([O-])C(Br)(CO)CO [Bronopol],-0.1
16,CCN(C)C(=O)Oc1cccc([C@H](C)N(C)C)c1 [Rivastigmine],0.75
17,CCN1CC2(OC(=O)c3ccccc3NC(C)=O)CCC(OC)C34C1C(CC23)C1(O)CC(OC)C2CC4C1(O)C2OC (centres undefined) [Lappaconitine],0.23

row,Compound,z-score of subpopulation abundance
1,C=C(C)[C@H]1Cc2c(ccc3c2O[C@@H]2COc4cc(OC)c(OC)cc4[C@@H]2C3=O)O1 [Rotenone (Barbasco)],0.29
2,CN1[C@@H]2C[C@@H](OC(=O)[C@H](CO)c3ccccc3)C[C@H]1[C@@H]1O[C@@H]12 [Scopolamine HBr trihydrate],-0.11
3,CN(C)[C@@H]1C(=O)C(C(N)=O)=C(O)[C@@]2(O)C(=O)C3=C(O)c4c(O)cccc4[C@@](C)(O)[C@H]3[C@H](O)[C@@H]12 [Oxytetracycline Dihydrate],-0.39
4,CCN(C)C(=O)Oc1cccc([C@H](C)N(C)C)c1 [Rivastigmine Tartrate],-0.84
5,CN(C)C(=O)Oc1ccc[n+](C)c1 [Pyridostigmine Bromide],0.25
6,"NCC(O)c1ccc(O)cc1 (racemic) [(+,-)-Octopamine HCl]",-0.79
7,CN1c2ccccc2C(NCCCCCCC(=O)O)c2ccc(Cl)cc2S1(=O)=O (centres undefined) [Tianeptine sodium],0.21
8,CC(=O)OCC1=C(C(=O)O)N2C(=O)C(N)C2SC1 (centres undefined) [7-Aminocephalosporanic acid],0
9,C=CC[C@]1(O)CC[C@H]2[C@@H]3CCC4=CC(=O)CCC4=C3C=C[C@@]21C [Altrenogest],-0.72
10,CN1[C@@H]2C[C@@H](OC(=O)[C@H](CO)c3ccccc3)C[C@H]1[C@@H]1O[C@@H]12 [Scopolamine HBr],-0.95
11,CN(C)[C@@H]1C(=O)C(C(N)=O)=C(O)[C@@]2(O)C(=O)C3=C(O)c4c(O)cccc4[C@@](C)(O)[C@H]3[C@H](O)[C@@H]12 [Oxytetracycline (Terramycin)],-0.17
12,CCCCCCCCCCCCCCCC[n+]1ccccc1 [Cetylpyridinium Chloride],3.46
13,CCOC(=O)Nc1ccc(NCc2ccc(F)cc2)cc1N [Retigabine 2HCl],-0.52
14,COc1ccc(C(CN(C)C)C2(O)CCCCC2)cc1 (centres undefined) [Venlafaxine HCl],0.66
15,N#Cc1nn(-c2c(Cl)cc(C(F)(F)F)cc2Cl)c(N)c1[S+]([O-])C(F)(F)F (centres undefined) [Fipronil],-0.68
16,CC1(C)SC2C(N)C(=O)N2C1C(=O)O (centres undefined) [6-Aminopenicillanic acid],0.97
17,O=C(O[C@H]1C[N+]2(CCCOc3ccccc3)CCC1CC2)C(O)(c1cccs1)c1cccs1 [Aclidinium Bromide],0.73

# From the supplement of paper PMC8975748
